Consider nine compounds from PubChem BioAssay (NCATS).

Values joined by “and” are separate entries in the source; they are usually repeats but may differ in a detail not shown here. Equal entries are not always repeated. Inconclusive results are not listed. Active and inactive are the calls of the source. Unless noted, calls come from the whole dose curve; as a rule, active = well fitted curve in the direction sought with a large enough effect; inconclusive = small, poorly fitted or top-dose-only effect, or another doubt; inactive = no such curve, though single readings can be large; an effect the other way counts as inactive or inconclusive.

Assay [1] can be described thus: Cell Viability - NIH 3T3 (AID 541).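 For activity change, negative = cytotoxicity: plate controls were DMSO alone for no effect and tamoxifen positive control for full effect.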 Note: nearly all actives have a fitted effect of over 25% in size. Note: potency is the fitted concentration of half-maximal effect. To be noted: NIH 3T3 cell viability, qHTS; activity change, negative = cytotoxicity: at 92.2 µM (top of the series). The procedure, abridged:
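NIH 3T3 mouse embryo fibroblasts (1000 cells/well) were plated in complete medium and treated with compound for 40 hr at 37 °C. Viability was read as intracellular ATP by CellTiter-Glo luminescence; AC50 values came from Hill-equation fits of concentration-response data.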

Assay [2] is described as follows: Cell Viability - H-4-II-E (AID 543). Note: % is set by controls: 0 for no effect and ±100 for the full control effect; nearly all actives have a fitted effect of over 35% in size. The method in brief: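 Rat hepatoma H-4-II-E cells (1500/well) were plated, incubated 5 hr at 37 °C, then exposed to compounds for 40 hr at 37 °C. Cellular ATP was read by CellTiter-Glo luminescence; AC50 came from Hill-equation fits of concentration-response data.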
Assay [3] in a line: Cell Viability - LYMP2-014 (AID 983).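 Note: plate controls were DMSO only for no effect and 92 µM tetraoctylammonium bromide for full effect; nearly all actives have a fitted effect of over 50% in size.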 The procedure, abridged:
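Human lymphoblastoid cells (2500/well) were pre-incubated 5 hr at 37 C, then exposed to compounds in complete medium for 24 hr at 37 C. Intracellular ATP was read by CellTiter-Glo luminescence after 30 min at room temperature; AC50 from Hill fits.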

Assay [4] is described as follows: Cell Viability - LYMP2-018 (AID 985).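 For activity change, negative = cytotoxicity: plate controls were DMSO only for no effect and tetraoctylammonium bromide at 92 µM for full effect.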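 Note: compound exposure lasted 24 hr at 37 °C; nearly all actives have a fitted effect of over 50% in size.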 Note: potency is the fitted concentration of half-maximal effect. The method in brief:
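Human lymphoblastoid cells (2500/well) were pre-incubated 5 hr at 37 C, then exposed to compounds for 24 hr at 37 C in complete medium. Viability was read as intracellular ATP by CellTiter-Glo luminescence; AC50 values came from Hill-equation fits.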

Assay [5] in a line: Cell Viability - LYMP2-024 (AID 988).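 For activity change, negative = cytotoxicity: plate controls were DMSO only for no effect and 92 µM tetraoctylammonium bromide for full effect.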 Note: nearly all actives have a fitted effect of over 60% in size. Note: potency is the fitted concentration of half-maximal effect. The method in brief: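 Human lymphoblastoid cells (2500/well) in complete medium were preincubated 5 hr at 37 C, then exposed to compounds for 24 hr at 37 C. Intracellular ATP was read by CellTiter-Glo luminescence; AC50 from Hill-equation fits of concentration-response data.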
The target of assay [6] is Estrogen receptor (Homo sapiens) (UniProt P03372). Put plainly: qHTS assay for small molecule antagonists of estrogen receptor alpha signaling (AID 588513; active = well fitted curve in the direction sought with a large enough effect in the signal ratio, with a control signal flat, not every such curve was filed as active; the % refers to the signal ratio; note: % is set by controls: 0 for no effect and ±100 for the full control effect). The procedure, abridged: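 ER-alpha-UAS-bla GripTite HEK 293 cells in medium with 2% charcoal/dextran-treated FBS were preincubated 4 h at 37 C, dosed with compound (1:2 titration), stimulated with 0.5nM 17-beta-estradiol for 18 h, then read by CCF4 beta-lactamase fluorescence.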
Estrogen receptor (Homo sapiens), sequence (P03372 whole entry, looked up): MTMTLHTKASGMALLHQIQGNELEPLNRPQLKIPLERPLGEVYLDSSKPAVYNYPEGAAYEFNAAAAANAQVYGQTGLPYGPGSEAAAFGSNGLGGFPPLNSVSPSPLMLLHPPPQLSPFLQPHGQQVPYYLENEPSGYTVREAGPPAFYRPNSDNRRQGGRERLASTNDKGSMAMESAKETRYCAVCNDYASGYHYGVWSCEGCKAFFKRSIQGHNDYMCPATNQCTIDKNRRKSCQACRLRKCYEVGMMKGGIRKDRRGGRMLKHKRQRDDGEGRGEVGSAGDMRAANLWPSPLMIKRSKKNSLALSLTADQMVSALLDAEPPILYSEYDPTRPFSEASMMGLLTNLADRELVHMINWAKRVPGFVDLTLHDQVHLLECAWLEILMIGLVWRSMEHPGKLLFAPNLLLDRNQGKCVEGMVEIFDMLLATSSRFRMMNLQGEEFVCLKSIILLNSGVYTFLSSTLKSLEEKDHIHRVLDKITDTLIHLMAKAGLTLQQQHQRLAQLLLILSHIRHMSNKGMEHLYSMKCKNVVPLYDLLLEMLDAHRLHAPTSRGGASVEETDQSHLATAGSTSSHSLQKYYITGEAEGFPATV
Background: Quantitative high-throughput screening tests each substance at several concentrations.

Assay [7] has the same target. Put plainly: qHTS assay for small molecule agonists of estrogen receptor alpha signaling (AID 588514; calls by dose curve;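 note: 0% = vehicle only and 100% = reference agonist; nearly all actives have a fitted effect of over 70% in size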). The method in brief:
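ER-alpha-UAS-bla GripTite HEK 293 cells in medium with 2% charcoal/dextran-treated FBS were treated with compound titrations at 37 C for 18 hrs; beta-lactamase reporter read by CCF4 fluorescence after 2 hrs at RT.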

Assay [8] addresses Glucocorticoid receptor (Homo sapiens) (UniProt P04150). Put plainly: qHTS assay for small molecule antagonists of glucocorticoid receptor signaling (AID 588533; active = well fitted inhibition curve with a large enough effect in the signal ratio, with a control signal flat, not every such curve was filed as active; the % refers to the signal ratio;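 note: cells stimulated with 2 nM dexamethasone as agonist; % is set by controls: 0 for no effect and ±100 for the full control effect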). The procedure, abridged: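 Antagonist-mode qHTS: compound titrations added to GRE-bla HeLa cells, then dexamethasone 2 nM final; 18 h, 37 C. CCF4 FRET fluorescence normalized to dexamethasone and DMSO; IC50 from Hill fit.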

The target in assay [9] is Peroxisome proliferator-activated receptor delta (Homo sapiens) (UniProt Q03181). The experiment in a line: qHTS assay for small molecule agonists of peroxisome proliferator-activated receptor delta signaling (AID 588534; calls by dose curve;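 note: 0% = DMSO basal wells and 100% = positive control agonist at 10 µM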). The procedure, abridged:
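Cell-based beta-lactamase reporter assay run in agonist mode: cells seeded and incubated 5 hrs at 37 C, compounds added and incubated 18 hrs at 37 C. CCF4 dye fluorescence read after 2 hrs at RT; EC50 and efficacy from Hill fits.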

Assay [10] in a line: qHTS assay for small molecule antagonists of peroxisome proliferator-activated receptor delta signaling (AID 588535; active = well fitted inhibition curve with a large enough effect in the signal ratio, with a control signal flat, not every such curve was filed as active; the % refers to the signal ratio;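 for max response: cells co-treated with a PPAR-delta agonist as stimulator during compound exposure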). To be noted: HEK293T PPARd-UAS-bla, beta-lactamase FRET ratio, 18 h; 460 nm channel. The method in brief: (§1)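 Cell-based beta-lactamase assay in antagonist mode: 4000 HEK293T PPAR-delta-UAS-bla cells per well, 5 hr preincubation then 18 hr compound incubation at 37 C. IC50 obtained by Hill equation fitting.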

Assay [11] has as its target Peroxisome proliferator-activated receptor delta (Homo sapiens) (UniProt Q03181). Described as above. The method in brief: as §1
The target of assay [12] is Peroxisome proliferator-activated receptor gamma (Homo sapiens) (UniProt P37231). The experiment in a line: qHTS assay for small molecule agonists of peroxisome proliferator-activated receptor gamma signaling (AID 588536; active = well fitted curve in the direction sought with a large enough effect in the signal ratio, with a control signal flat, not every such curve was filed as active; the % refers to the signal ratio;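 note: 0% = DMSO basal wells and 100% = rosiglitazone at 2 µM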). The procedure, abridged:
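HEK293 UAS-bla reporter line, 1% charcoal/dextran FBS; titration, 16 h, 37 C; CCF4 loading 2 h RT; fluorescence 460/530 nm. Normalized to rosiglitazone 2 uM = 100%, DMSO = 0%.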

The target in assay [13] is Voltage-gated inwardly rectifying potassium channel KCNH2 (Homo sapiens) (UniProt Q12809). Put plainly: qHTS Assay for Small Molecule Inhibitors of the Human hERG Channel Activity (AID 588834).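 Note: top concentration of the series differs between compounds; % is set by controls: 0 for no effect and ±100 for the full control effect; lower thallium flux fluorescence means stronger hERG block; nearly all actives have a fitted effect of over 50% in size.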 The method in brief:
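U2OS cells transduced with hERG via BacMam (MOI ~100), plated 2000/well, loaded with FluxOR thallium dye, compound ~10 min, then stimulation buffer; fluorescence decrease read kinetically; AC50 from Hill fits.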

Assay [14] in a line: qHTS assay for small molecule activators of the nuclear factor-kappa B (NF-kB) signaling pathway (AID 651749; active = well fitted activation curve with a large enough effect in the signal ratio; the % refers to the signal ratio; note: % of control where 0% means no effect). To be noted: NF-kB-bla ME-180 cells, beta-lactamase FRET ratio, 16 h; stronger effect = higher value. The method in brief: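 Stably transfected ME-180 line; NF-kB response element upstream of beta-lactamase. Treatment: compound or DMSO, 16 hr. Detection: fluorescent FRET substrate.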

A short description of assay [15]: qHTS assay for environmental chemicals that activate the Aryl hydrocarbon Receptor (AhR) signaling pathway (AID 651777). Note: % of control where 0% means no effect; nearly all actives have a fitted effect of over 15% in size. To be noted: 1A2-DRE human hepatoma cells, luciferase, 24 h; activation: stronger effect = higher value. The method in brief: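 Measured luciferase activity, read 30 min after One-Glo addition at room temperature, from human hepatoma cells bearing a dioxin response element–CYP1A2 promoter reporter and exposed to compound for 24 hr at 37 C.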

Assay [16] can be described thus: MultiTox-Fluor Cytotoxicity Assay - LYMP1-001 - Live Cells (AID 947).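 Note: 0% = DMSO only and full inhibition = tetraoctylammonium bromide control.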
A short description of assay [17]: qHTS assay for small molecule agonists of the antioxidant response element (ARE) signaling pathway (AID 651741; active = well fitted activation curve with a large enough effect in the signal ratio; the % refers to the signal ratio; note: potency is the fitted concentration of half-maximal effect; for activation: % of control where 0% means no effect). The method in brief: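 Seeding 2,000 ARE-bla HepG2 cells per well preceded a 5 h incubation at 37 C/5% CO2 and a 16 h compound exposure at 37 C. Beta-lactamase reporter activity was then quantified by fluorescence after 2 h with LiveBLAzer B/G FRET substrate.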

Assay [18] addresses Glucocorticoid receptor (Homo sapiens) (UniProt P04150). The experiment in a line: qHTS assay for small molecule agonists of glucocorticoid receptor signaling (AID 588532; active = well fitted curve in the direction sought with a large enough effect in the signal ratio, with a control signal flat; the % refers to the signal ratio;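 note: 100% = dexamethasone at 0.1 µM and 0% = DMSO only wells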). To be noted: HeLa MMTV-bla, beta-lactamase ratio, agonist, 18 h; stronger effect = higher value; percent of dexamethasone control, DMSO zero. The method in brief: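 Using MMTV-bla HeLa cells in medium with 1% stripped FBS and 25 mM HEPES, compounds were titrated and incubated overnight-length (18 h). Beta-lactamase cleavage of CCF4 was quantified by dual-emission fluorescence.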

Assay [19] deals with Peroxisome proliferator-activated receptor gamma (Homo sapiens) (UniProt P37231). Put plainly: qHTS assay for small molecule antagonists of peroxisome proliferator-activated receptor gamma signaling (AID 588537; active = well fitted inhibition curve with a large enough effect in the signal ratio, with a control signal flat, not every such curve was filed as active; the % refers to the signal ratio;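 note: reporter cells co-stimulated with 50 nM rosiglitazone agonist during compound treatment; % of control where 0% means no effect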). The procedure, abridged:
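Inhibitors of agonist-stimulated UAS-bla reporter activity were sought in HEK293 cells; rosiglitazone (50 nM) defined full signal and DMSO baseline. Curves fitted to Hill model gave IC50 and efficacy.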

A short description of assay [20]: qHTS assay for small molecule disruptors of the mitochondrial membrane potential - 5 hr assay (AID 651755; calls by dose curve; note: % is set by controls: 0 for no effect and ±100 for the full control effect; nearly all actives have a fitted effect of over 40% in size). The method in brief:
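HepG2, 2,000 cells/well, overnight attach; cpd or DMSO 5 hr, 37C/5% CO2; Mito-MPS 30 min 37C; fluor 490/535 + 540/590 nm.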

Peroxisome proliferator-activated receptor gamma (Homo sapiens), sequence (P37231 whole entry, looked up): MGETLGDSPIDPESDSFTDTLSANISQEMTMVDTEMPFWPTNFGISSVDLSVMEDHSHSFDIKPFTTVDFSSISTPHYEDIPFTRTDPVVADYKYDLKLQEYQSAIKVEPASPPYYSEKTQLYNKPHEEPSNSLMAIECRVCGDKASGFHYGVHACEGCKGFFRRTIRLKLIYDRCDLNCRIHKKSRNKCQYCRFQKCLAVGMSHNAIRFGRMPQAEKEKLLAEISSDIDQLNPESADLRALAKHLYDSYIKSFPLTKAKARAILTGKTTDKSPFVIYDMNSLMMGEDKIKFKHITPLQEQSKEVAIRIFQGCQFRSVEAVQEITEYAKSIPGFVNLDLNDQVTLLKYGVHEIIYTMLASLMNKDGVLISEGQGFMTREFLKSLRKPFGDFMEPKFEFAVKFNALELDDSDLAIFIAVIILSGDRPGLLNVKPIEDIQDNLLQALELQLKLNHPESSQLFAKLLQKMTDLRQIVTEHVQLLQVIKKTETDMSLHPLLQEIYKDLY
Voltage-gated inwardly rectifying potassium channel KCNH2 (Homo sapiens), sequence (Q12809 whole entry, looked up): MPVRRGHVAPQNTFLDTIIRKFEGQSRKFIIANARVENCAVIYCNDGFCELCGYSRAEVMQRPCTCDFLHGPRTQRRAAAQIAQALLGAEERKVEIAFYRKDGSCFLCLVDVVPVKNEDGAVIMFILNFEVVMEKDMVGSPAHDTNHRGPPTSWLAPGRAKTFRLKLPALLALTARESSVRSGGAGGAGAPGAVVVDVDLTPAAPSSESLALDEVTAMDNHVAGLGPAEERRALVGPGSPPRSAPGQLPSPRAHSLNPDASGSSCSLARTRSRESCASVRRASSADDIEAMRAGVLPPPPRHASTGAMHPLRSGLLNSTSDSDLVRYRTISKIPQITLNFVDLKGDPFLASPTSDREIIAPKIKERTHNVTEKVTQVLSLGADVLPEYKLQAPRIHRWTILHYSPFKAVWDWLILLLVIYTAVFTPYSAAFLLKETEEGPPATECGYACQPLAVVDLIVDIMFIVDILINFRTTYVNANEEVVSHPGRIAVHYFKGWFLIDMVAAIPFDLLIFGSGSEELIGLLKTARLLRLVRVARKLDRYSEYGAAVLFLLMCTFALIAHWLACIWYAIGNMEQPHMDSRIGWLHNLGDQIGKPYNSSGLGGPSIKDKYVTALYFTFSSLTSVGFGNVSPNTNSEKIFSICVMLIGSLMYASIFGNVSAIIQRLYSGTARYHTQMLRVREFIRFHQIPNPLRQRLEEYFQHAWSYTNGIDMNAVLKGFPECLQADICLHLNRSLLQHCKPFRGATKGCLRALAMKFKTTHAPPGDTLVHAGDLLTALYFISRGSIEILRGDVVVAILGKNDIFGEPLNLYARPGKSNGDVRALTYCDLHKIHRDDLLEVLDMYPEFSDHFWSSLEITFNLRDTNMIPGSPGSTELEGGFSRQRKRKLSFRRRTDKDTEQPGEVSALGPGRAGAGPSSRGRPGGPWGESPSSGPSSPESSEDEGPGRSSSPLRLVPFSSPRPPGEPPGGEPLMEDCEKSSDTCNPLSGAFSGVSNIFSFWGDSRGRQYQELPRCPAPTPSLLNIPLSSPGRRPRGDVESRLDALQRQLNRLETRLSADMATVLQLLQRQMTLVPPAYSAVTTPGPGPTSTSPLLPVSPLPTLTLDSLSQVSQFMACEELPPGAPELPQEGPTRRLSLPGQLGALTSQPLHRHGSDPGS
Glucocorticoid receptor (Homo sapiens), sequence (P04150 whole entry, looked up): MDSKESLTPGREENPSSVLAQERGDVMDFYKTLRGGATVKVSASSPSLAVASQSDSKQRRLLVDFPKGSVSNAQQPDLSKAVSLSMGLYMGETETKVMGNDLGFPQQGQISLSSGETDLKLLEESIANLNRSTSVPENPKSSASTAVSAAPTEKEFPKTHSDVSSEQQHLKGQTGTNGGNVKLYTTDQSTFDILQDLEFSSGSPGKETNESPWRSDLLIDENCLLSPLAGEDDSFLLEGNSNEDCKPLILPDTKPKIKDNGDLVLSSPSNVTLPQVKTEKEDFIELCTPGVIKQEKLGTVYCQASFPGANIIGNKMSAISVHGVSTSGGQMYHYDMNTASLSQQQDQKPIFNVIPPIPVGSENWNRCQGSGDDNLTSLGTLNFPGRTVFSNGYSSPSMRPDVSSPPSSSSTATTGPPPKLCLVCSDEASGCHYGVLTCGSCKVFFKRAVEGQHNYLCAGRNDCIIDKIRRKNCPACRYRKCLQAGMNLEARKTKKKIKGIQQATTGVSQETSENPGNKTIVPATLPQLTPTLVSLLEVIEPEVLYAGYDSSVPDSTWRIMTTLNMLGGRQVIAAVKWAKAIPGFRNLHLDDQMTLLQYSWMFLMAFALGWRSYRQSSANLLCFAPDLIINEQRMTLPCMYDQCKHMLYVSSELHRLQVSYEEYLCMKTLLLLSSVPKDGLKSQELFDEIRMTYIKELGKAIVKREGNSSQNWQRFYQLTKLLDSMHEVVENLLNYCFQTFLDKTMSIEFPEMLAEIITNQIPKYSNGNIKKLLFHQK
Peroxisome proliferator-activated receptor delta (Homo sapiens), sequence (Q03181 whole entry, looked up): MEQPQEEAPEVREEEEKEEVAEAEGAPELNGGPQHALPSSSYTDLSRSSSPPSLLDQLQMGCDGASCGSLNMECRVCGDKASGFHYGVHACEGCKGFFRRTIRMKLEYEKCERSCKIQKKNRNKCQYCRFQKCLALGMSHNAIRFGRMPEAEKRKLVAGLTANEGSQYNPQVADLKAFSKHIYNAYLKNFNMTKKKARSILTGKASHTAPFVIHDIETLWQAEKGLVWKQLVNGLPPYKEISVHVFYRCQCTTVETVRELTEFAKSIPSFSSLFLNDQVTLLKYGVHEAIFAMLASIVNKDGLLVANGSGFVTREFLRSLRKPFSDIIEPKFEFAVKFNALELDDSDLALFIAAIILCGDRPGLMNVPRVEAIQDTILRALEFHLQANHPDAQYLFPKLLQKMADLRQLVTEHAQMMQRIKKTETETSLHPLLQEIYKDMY

On to `Nc1ncc([N+](=O)[O-])s1`, for which the Potency result in [1], in assay [2], in assay [3], in [4], in assay [5] and in [6] was “inactive” each time. For the same compound, the Potency result in assay [7] and in assay [13] was “inactive” each time. The call in assay [8], in [9], in assay [11] and in assay [12] was inactive. The max response in [10] is 30.2%. Also, the activation in [14] is 0.765% (inactive); in assay [15], 1.78% (inactive).
Regarding `O=[N+]([O-])c1ccccc1-c1ccccc1`, the Potency result in assay [1], in assay [2], in [3], in assay [4], in assay [5] and in [6] was “inactive” throughout. In addition, the Potency result in assay [7] and in [17] was “inactive” in each case. The result in assay [16] and in assay [12] was inactive. The activation in assay [15] is -0.891% (inactive).
In the case of `CCC/C=N/O`, the Potency entry in [1], in assay [2], in [5], in assay [6], in [7] and in assay [19] was “inactive” each time. The Potency result in assay [13] is “inactive”. Further, the compound was called inactive in assay [16], in [8] and in [12]. For the same compound, the figures for the activation in assay [18] and in assay [15] were 5.99% (inactive) and -0.464% (inactive), respectively.
As to `CCOC(=O)CBr`, the Potency entry in assay [1], in assay [2], in [3], in assay [4], in assay [13] and in assay [17] was “inactive” in each case. In assay [20], the Potency entry was “inactive”. Further, the result in [16], in assay [8], in [9], in assay [11] and in assay [12] was inactive. Besides, in assay [10], the max response was -11.7%. Also, the activation in assay [14] was -0.133% (inactive); in assay [15], -0.43% (inactive).
In the case of `Nc1ccc(-c2ccc(N)cc2)cc1`, the Potency entry in assay [1], in [3], in assay [4], in [5], in assay [6] and in [7] was “inactive” in each case. The Potency entry in [19], in assay [13], in [17] and in assay [20] was “inactive” throughout. Further, the activation is -6.73% (inactive) in [18] and 11.6% (inactive) in assay [15]. The compound was called inactive in assay [8] and in assay [12].
In the case of `OCCBr`, the Potency result in [1], in assay [3], in assay [5], in assay [6], in assay [7] and in assay [19] was “inactive” each time. The Potency result in [13] was “inactive”. Further, the activation in [18] was -2.73% (inactive); in assay [14], 0.0665% (inactive); in assay [15], -0.283% (inactive). Besides, the outcome in assay [8] and in assay [12] was inactive.
`O=[N+]([O-])c1ccc(Cl)cc1`: the Potency entry in assay [1], in assay [2], in assay [3], in assay [17] and in [20] was “inactive” in each case. In addition, the result in assay [16] and in assay [8] was inactive. The activation in [18] is -1.26% (inactive) and -4.41% (inactive); in assay [14], -0.791% (inactive) and -0.89% (inactive); in assay [15] it was -0.207% (inactive) and 4.63% (inactive).
On to `O=[N+]([O-])c1cccc(O)c1`, for which the Potency result in assay [1], in [2], in assay [3], in assay [4], in [5] and in assay [13] was “inactive” each time. Also, the outcome in assay [16], in [9] and in [12] was inactive. Besides, the figures for the activation in [14] and in [15] were -0.57% (inactive) and 1.58% (inactive), respectively.
As to `OC[P+](CO)(CO)CO`, the Potency in [1] is 0.501 µM (active); in assay [4] it was 7.94 µM (active); in assay [5], 7.94 µM (active); in assay [17], 37.6 µM (active) and 30.6 µM (active). In addition, the compound was classed as inactive in assay [16], in assay [8], in assay [9], in assay [11] and in assay [12]. Moreover, the Potency result in assay [6], in [7], in assay [19], in [13] and in assay [20] was “inactive” throughout. Moreover, the activation in assay [18] was -0.662% (inactive) and -6.97% (inactive); in assay [15] it was -0.473% (inactive) and -0.989% (inactive). Besides, the max response in assay [10] was -16.4%.
